Screens (PubChem BioAssay)
Most compounds without a hit are left out; they make up all but 2.8% or so of the library.
MITF TRPM1 HTS – activators of MITF-driven TRPM1 promoter activity in SK-MEL-5 cells; activation, % at 12.5 µM; 300,000 compounds, 0.75% hits; AID 588334; SK-MEL-5 TRPM1-promoter luciferase, 24 h; % of positive control, neutral wells = 0;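 active = mean activation of at least 80% with every replicate also reaching 80%; inconclusive = mean reaches 80% but some replicate falls short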;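 note: 0% = neutral control wells and 100% = parthenolide positive control wells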
FXN GAA850 act – activators of GAA850 frataxin (FXN) promoter | HEK293 lucGAA850 FXN promoter luciferase reporter, 24 h; percent of 10 µM SAHA response | activation, % at 6 µM | 360,000 compounds, 0.56% hits | AID 540364;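 active = activation above the average of all compounds screened plus 3 SD, cutoff fixed separately per campaign, cut at about 7.5% in these data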;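 note: 0% = DMSO wells and 100% = 10 µM SAHA wells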
Wnt bcat act – activates Wnt/beta-catenin signaling in a reporter cell assay | 300,000 compounds, 1.2% hits | AID 743398 | activation, % at 9.35 µM | activator, plate reader; in the data active = activation above about 30%, passing the limit was not always enough; inconclusive = no clear call, values can overlap the other calls;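 note: 0% = neutral control wells and 100% = positive control wells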
esBAF inh – SWI/SNF esBAF complex inhibition | mouse ES cells, Bmi1-luciferase knock-in reporter, 24 h; 100% = twice the neutral-well signal | reporter increase, % at 12.5 µM | 350,000 compounds, 2% hits; in the data active = activation above about 40%; inconclusive = no clear call, values can overlap the other calls;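 note: 0% = median of the plate's neutral control wells and 100% = double that signal; a rise in the Bmi1 reporter signal indicates esBAF inhibition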
GAA30 FXN cntr – counter-screen for GAA850 frataxin promoter activators: GAA30 promoter activation; 1,900 compounds, 66% hits; shares compounds with FXN GAA850 act; activation, % at 6 µM; HEK293 lucGAA30 FXN promoter luciferase, 24 h; DMSO = 0%, 5 µM ipriflavone = 100%;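 active = mean activation above the mean of solvent-only control wells plus 3 SD, cut at about 22% in these data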;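 note: counterscreen of GAA850 promoter hits where activity marks nonselective or luminescence artifacts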
FXN GAA850 conf – GAA850 FXN promoter activation confirmation | shares compounds with FXN GAA850 act | HEK293 lucGAA850 FXN promoter luciferase reporter, 24 h; 100% = activation by SAHA | activation, % at 6 µM | 1,900 compounds, 86% hits | AID 588351;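 active = mean activation above a set limit taken from the primary screen, cut at about 8% in these data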;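 note: 0% = DMSO wells and 100% = 10 µM SAHA wells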
* hit, by the source's call.

How did Cc1cc(O)c(NC(=O)c2cccc([N+](=O)[O-])c2)cc1C do in these assays?
MITF TRPM1 HTS: 7; FXN GAA850 act: 7.6*; Wnt bcat act: 30*; esBAF inh: 39; GAA30 FXN cntr: 91*; FXN GAA850 conf: 31*

How did CC1=CC(C)(C)Nc2ccc(OC(=O)CCN3C(=O)c4ccccc4C3=O)cc21 do in these assays?
MITF TRPM1 HTS: -20; FXN GAA850 act: 11*; Wnt bcat act: -2; GAA30 FXN cntr: -16; FXN GAA850 conf: 23*

Results for COc1ccccc1NC(=O)c1ccc(NS(=O)(=O)c2cccc3cccnc23)cc1 ?
MITF TRPM1 HTS: -4; FXN GAA850 act: 8.6*; Wnt bcat act: -5; GAA30 FXN cntr: 16; FXN GAA850 conf: 9.8*

How did CN(/N=C/c1cccnc1)c1cnc2ccccc2n1 do in these assays?
MITF TRPM1 HTS: 19; FXN GAA850 act: 9.3*; Wnt bcat act: 16; GAA30 FXN cntr: 132*; FXN GAA850 conf: 34*

What do the screens show for `Cc1nc(N2N=C(c3ccc(Cl)cc3)CC2c2ccco2)sc1C(=O)N(C)C` (configuration not stated)?
MITF TRPM1 HTS: -5; FXN GAA850 act: 11*; Wnt bcat act: 10; esBAF inh: 20; GAA30 FXN cntr: 26*; FXN GAA850 conf: 22*

How did O=C1NC(c2ccccc2)=N/C1=C/c1ccco1 do in these assays?
MITF TRPM1 HTS: 51; FXN GAA850 act: 7; Wnt bcat act: inconclusive

What do the screens show for `N#Cc1cc2c(nc1SCC(N)=O)CCCCC2`?
MITF TRPM1 HTS: 73; FXN GAA850 act: 9.6*; esBAF inh: 32; GAA30 FXN cntr: 108*; FXN GAA850 conf: 38*

What do the screens show for `CCOC(=O)NC(=O)/C(C#N)=C\Nc1ccc(Cl)cc1Cl`?
MITF TRPM1 HTS: 51; FXN GAA850 act: 8.3*; Wnt bcat act: 17; GAA30 FXN cntr: 22; FXN GAA850 conf: 5

What do the screens show for `Cc1noc(C)c1S(=O)(=O)Nc1ccc2c(c1)C(=O)N([C@@H](C)CO)C[C@H](C)[C@@H](CN(C)Cc1ccccc1)OCCCC[C@@H](C)O2`?
esBAF inh: 0

What do the screens show for `C[C@@H]1CN([C@@H](C)CO)C(=O)c2cc(NC(=O)CCC(F)(F)F)ccc2O[C@@H]1CN(C)Cc1ccncc1`?
esBAF inh: -2

How did Nc1cc2c(cc1Cl)-c1ccc([N+](=O)[O-])cc1C2=NO do in these assays?
MITF TRPM1 HTS: 2; FXN GAA850 act: 9.5*; Wnt bcat act: -2; esBAF inh: 1; GAA30 FXN cntr: 75*; FXN GAA850 conf: 40*

Results for CCCCN1C(=O)C(O)(c2ccccc2)c2cc(Br)ccc21 (configuration not stated) ?
MITF TRPM1 HTS: 8; FXN GAA850 act: 8.1*; Wnt bcat act: -2; esBAF inh: -14; GAA30 FXN cntr: 20; FXN GAA850 conf: 14*

What do the screens show for `C[C@H](CO)N1C[C@H](C)[C@H](CN(C)C(=O)Nc2cccc(F)c2)OCc2ccccc2-c2c(n(C)c3ccccc23)C1=O`?
esBAF inh: 1

Results for CC(=O)c1cccc(Nc2nc(-c3ccccc3)cs2)c1 ?
MITF TRPM1 HTS: 130*; FXN GAA850 act: 7.8*; Wnt bcat act: 21; esBAF inh: 7; GAA30 FXN cntr: 101*; FXN GAA850 conf: 28*

Results for COC(=O)C(C)N1C(=O)S/C(=C\c2cc(C)n(-c3ccccn3)c2C)C1=O (configuration not stated) ?
MITF TRPM1 HTS: 40; FXN GAA850 act: 2; esBAF inh: -48

How did N#C[C@@H]1[C@H](c2ccc(C#CC3CCCCC3)cc2)[C@H](CO)N1C(=O)c1cccc(F)c1 do in these assays?
esBAF inh: -1

How did C[C@@H]1CCCCO[C@@H](CN(C)Cc2ccc(C(=O)O)cc2)[C@H](C)CN([C@H](C)CO)C(=O)c2cc(NC(=O)NC3CCCCC3)ccc2O1 do in these assays?
esBAF inh: -5

Results for COc1cc(-c2noc(-c3cccs3)n2)cc(OC)c1OC ?
MITF TRPM1 HTS: 24; FXN GAA850 act: 1; Wnt bcat act: 7; esBAF inh: 24

How did Cc1ccc(C(=O)Nc2cnc3ccccn3c2=O)cc1 do in these assays?
MITF TRPM1 HTS: 36; FXN GAA850 act: 8.3*; Wnt bcat act: -5; esBAF inh: 10; GAA30 FXN cntr: 100*; FXN GAA850 conf: 31*

How did CO[C@H]1CN(C)C(=O)c2ccc(NC(=O)NC(C)C)cc2OC[C@H](C)N(Cc2ccc(-c3ccccn3)cc2)C[C@H]1C do in these assays?
esBAF inh: 3

Results for COc1ccc(OC)c(-c2cc(C(=O)Nc3c(C)nn(Cc4ccccc4)c3C)no2)c1 ?
MITF TRPM1 HTS: 16; FXN GAA850 act: 7.8*; esBAF inh: -7; GAA30 FXN cntr: 8; FXN GAA850 conf: 13*

How did Cc1cc(C)cc(-n2c(SCC(=O)NCc3ccc4c(c3)OCO4)nc3ccccc3c2=O)c1 do in these assays?
MITF TRPM1 HTS: 3; FXN GAA850 act: 8.6*; Wnt bcat act: -2; GAA30 FXN cntr: 18; FXN GAA850 conf: 7

What do the screens show for `O=C(NCc1ccccc1)c1nc(S(=O)(=O)Cc2ccccc2)ncc1Cl`?
MITF TRPM1 HTS: -48; FXN GAA850 act: 17*; Wnt bcat act: -6; esBAF inh: -8; GAA30 FXN cntr: 9; FXN GAA850 conf: 28*

How did COc1ccnc(NCc2ccc(Cl)cc2)c1C#N do in these assays?
MITF TRPM1 HTS: 19; FXN GAA850 act: 10*; esBAF inh: -8; GAA30 FXN cntr: 55*; FXN GAA850 conf: 20*

How did CCCCCn1cnc2sc(CC)cc2c1=O do in these assays?
MITF TRPM1 HTS: 69; FXN GAA850 act: 3; Wnt bcat act: 22

Results for COc1ccc(-c2cc(C(=O)N3CCN(Cc4ccccc4)CC3)no2)cc1OC ?
MITF TRPM1 HTS: 13; FXN GAA850 act: 1; esBAF inh: -4

Results for O=C(NCC[C@H]1CC[C@H](NC(=O)C2CCC2)[C@@H](CO)O1)c1ccc(F)cc1 ?
esBAF inh: 2

Results for CNC[C@@H]1Oc2ccc(NS(=O)(=O)c3cn(C)cn3)cc2C(=O)N([C@@H](C)CO)C[C@@H]1C ?
esBAF inh: 2

How did COc1ccc(-c2nnc(N(C)C(=O)c3ccno3)s2)cc1 do in these assays?
MITF TRPM1 HTS: 78; FXN GAA850 act: 12*; Wnt bcat act: 18; esBAF inh: 29; GAA30 FXN cntr: 99*; FXN GAA850 conf: 30*

Results for CCSc1nnc(-c2ccc(Cl)cc2Cl)o1 ?
MITF TRPM1 HTS: 63; FXN GAA850 act: 6; esBAF inh: 30

How did C[C@@H]1CN([C@@H](C)CO)C(=O)c2cc(NC(=O)NC3CCCCC3)ccc2O[C@@H](C)CCCCO[C@H]1CN(C)S(=O)(=O)c1ccc(F)cc1 do in these assays?
esBAF inh: -1

Results for COc1ccc(NC(=O)C2CCCN2S(=O)(=O)c2ccc3c(c2)CCC(=O)N3)cc1Cl (configuration not stated) ?
MITF TRPM1 HTS: 5; FXN GAA850 act: 9.1*; Wnt bcat act: -1; esBAF inh: 2; GAA30 FXN cntr: 6; FXN GAA850 conf: 12*
